Screening results: PubChem BioAssay, National Center for Advancing Translational Sciences (NCATS)
D1 PAM: Potentiators of Human D1 Dopamine Receptor: qHTS. 0.036% of 360,000 active. potentiation, % at 10 µM. HEK293 TREx D1 cells, calcium flux, dopamine EC20 potentiation. D(1A) dopamine receptor (Homo sapiens), P21728; in the data active = potentiation above about 30%; also: 0% is about no effect
TRHR enhancer-1: qHTS for Small Molecule Agonists and Allosteric Enhancers of Human TRH Receptor: Primary Screen for Enhancers | enhancement, % at 2 µM | Thyrotropin-releasing hormone receptor (Homo sapiens), P34981 | AID 493056, 2011 | TRHR cells, fluo-8 calcium fluorescence, EC20 TRH enhancement | 0.66% of 360,000 active; in the data active = enhancement above about 30%; also: 0% is about no effect
Target sequence (P34981 whole entry, looked up): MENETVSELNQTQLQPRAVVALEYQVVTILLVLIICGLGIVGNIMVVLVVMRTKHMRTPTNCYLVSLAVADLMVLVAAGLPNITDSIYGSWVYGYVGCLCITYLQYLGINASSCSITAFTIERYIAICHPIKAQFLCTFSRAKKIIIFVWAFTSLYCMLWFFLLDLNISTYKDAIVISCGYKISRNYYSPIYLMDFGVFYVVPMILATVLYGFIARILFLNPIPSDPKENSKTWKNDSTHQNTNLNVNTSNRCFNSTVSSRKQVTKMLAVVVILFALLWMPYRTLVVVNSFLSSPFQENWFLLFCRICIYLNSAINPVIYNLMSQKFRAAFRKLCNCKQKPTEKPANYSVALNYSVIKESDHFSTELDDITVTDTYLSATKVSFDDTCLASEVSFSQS
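Enhancer read-out: after compound pinning and an initial kinetic agonist-mode read, an EC20 of TRH (10 nM final) was injected and fluo-8 calcium signal (Ex 480/Em 530) followed at 1 s/cycle for 100 cycles in TRHR-expressing cells.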
D1 agonist: Allosteric Agonists of the Human D1 Dopamine Receptor: qHTS | 1% of 360,000 active | activation, % at 2 µM | AID 504660, 2011 | HEK293 T-REx D1 cells, calcium flux, agonist mode | D(1A) dopamine receptor (Homo sapiens), P21728; also: 0% is about no effect
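Agonism was scored from calcium flux recorded over 180 s (1 read/s) after pintool compound addition, following a 10-cycle baseline. Cells were inducible force-coupled HEK293 TREx D1, plated overnight at 30 C and loaded with no-wash calcium dye.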
D1 antagonist: Antagonist of Human D 1 Dopamine Receptor: qHTS; activity change, negative = inhibition, % at 10 µM; HEK293 TREx D1 cells, calcium flux, dopamine EC80; stronger effect = lower value; AID 504652, 2011; 3.2% of 360,000 active; D(1A) dopamine receptor (Homo sapiens), P21728; in the data active = activity change below about -30%; also: % is scaled to controls: 0 for no effect and ±100 for the full control effect
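Antagonism measured as reduced calcium response to an EC80 dopamine addition following 180 s compound pre-read; cells were inducible HEK293 Trex D1 plated overnight at 30 C, read kinetically at 1 cycle/sec.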
TRHR agonist-1: qHTS for Small Molecule Agonists and Allosteric Enhancers of Human TRH Receptor: Primary Screen for Agonists; Thyrotropin-releasing hormone receptor (Homo sapiens), P34981; TRHR cells, calcium flux fluo-8, FDSS agonist mode; 0.18% of 360,000 active; activation, % at 2 µM; also: 0% is about no effect
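Read-out: compound-evoked intracellular calcium rise in TRHR cells, fluo-8 dye, kinetic FDSS fluorescence at 1 s/cycle following a 10-cycle baseline. Cells cultured overnight before dye loading (30 min–1.5 h, RT).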
TRHR enhancer-2: qHTS for Small Molecule Agonists and Allosteric Enhancers of Human TRH Receptor: Confirmation Screen for Enhancers. 970 tested, under 10 active. shares compounds with TRHR enhancer-1. TRH receptor cell assay, enhancer confirmation qHTS. activity change, negative = inhibition, % at 46.1 µM; active = well fitted curve in the direction sought with a large enough effect; inconclusive = small, poorly fitted or top-dose-only effect, or another doubt; inactive = no such curve, though single readings can be large; an effect the other way counts as inactive or inconclusive;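 also: compound effect scored on response to added TRH at EC20 of 10 nM; 0% is about no effect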
TRHR agonist-2: qHTS for Small Molecule Agonists and Allosteric Enhancers of Human TRH Receptor: Confirmation Screen for Agonists. shares compounds with TRHR enhancer-1. TRHR-expressing cells, agonist activation read-out. Potency, µM (series often up to 46.1 µM), for inactives: at the top dose activation, actives largely listed as activators. 8% of 970 active. AID 493078, 2011; active = well fitted curve in the direction sought with a large enough effect; inconclusive = small, poorly fitted or top-dose-only effect, or another doubt; inactive = no such curve, though single readings can be large; an effect the other way counts as inactive or inconclusive; also: potency is read from the fitted curve at half-maximal effect; 0% is about no effect; nearly all actives have a fitted effect of over 75% in size
The depositor's hits bear a star; ? = inconclusive; / = no result given; ! = not active in a repeat. A selection: hits, their analogues and other compounds. The true share with any hit is near 4.6%. Rule as the data show it, unless noted: active = activation above about 30%; inactive = the rest.

SMILES	D1 PAM	TRHR enhancer-1	D1 agonist	D1 antagonist	TRHR agonist-1	TRHR enhancer-2	TRHR agonist-2
CCCCc1c(O)nc(SCC(=O)NCCc2ccc(OC)c(OC)c2)[nH]c1=O	-4	41*	1	-1	0	9	1%
CSc1nc2sc3c(c2c(=O)n1Cc1ccccc1)CCC(C(C)(C)C)C3 (stereo unspecified)	0	4	0	-6	1	/	/
O=C1CCCN2N=C(SCC(=O)Nc3ccc(Cl)cc3)SC2=N1	-5	3	10	-9	0	/	/
Cn1c(=O)c2c(nc(NCc3cccnc3)n2Cc2ccccc2Cl)n(C)c1=O	17	3	1	-3	0	/	/
O=C(CSc1nc(=O)n(Cc2ccco2)c2c1CCC2)Nc1cccc(F)c1	-2	-5	-2	/	0	/	/
Cc1cccc(N(C(=O)c2snc(C(N)=O)c2N)C(C(=O)NC2CCCC2)c2ccncc2)c1 (stereo unspecified)	-4	42*	2	-22	0	-1	0%
CC1CCCC(C)N1C(=O)CN1C(=O)NC2(CCOc3ccccc32)C1=O (stereo unspecified)	-4	45*	5	-31*	0	5	8%
Oc1c(/C=N/c2ccccn2)sc2ccccc12	-2	41*	14	10	7	7	?
Cc1ccc(C(=O)NCc2nnc(SCC(=O)NC(C)c3ccccc3)n2C)cc1 (stereo unspecified)	-1	43*	2	1	-1	7	-1%
COc1ccc(/C=C/C(=O)N(CCC(N)=O)c2ccccc2)cc1S(=O)(=O)N1CCOCC1	-5	-4	2	-6	0	/	/
CCN(CC)S(=O)(=O)c1ccc(C(=O)N(c2ccc(C)cc2)C2C=CS(=O)(=O)C2)cc1 (stereo unspecified)	4	42*	4	33	-1	-7	-1%
O=S(=O)(/N=C(/Nc1ccccc1F)c1ccccc1)c1ccccc1	-4	-4	2	0	0	/	/
Cc1nn(-c2ccccc2)c(N2CCCC2)c1/C=N/NC(=O)c1ccccc1O	-3	83*	3	-6	0	-8	?
N#C/C(=C/c1ccc(F)cc1)c1nc(CCN2C(=O)c3ccccc3C2=O)cs1	-8	7	22	-18	28	-1	3%
COc1ccc(OC)c(CCNC(=O)CCCc2nnc3n(C)c(=O)c4sccc4n23)c1	-4	56*!	-4	0	1	4	-1%
O=C(c1cc2ccccc2oc1=O)N1CCCCCCC1	2	56*	3	-12	0	-4	-1%
CCc1ccccc1Nc1nc(N)nc(COC(=O)C2CCN(C(=O)c3ccc(F)cc3)CC2)n1	-5	2	4	-1	0	/	/
N#CC1=C(Nc2ccccc2)SC=C(c2ccccc2)N=C1N1CCOCC1	2	-5	7	2	0	/	/
Cc1ccc(S(=O)(=O)NC(C)c2ccccc2)cc1[N+](=O)[O-] (stereo unspecified)	1	58*	1	1	0	2	0%
Cc1ccc(C2(CCNC(C)c3cccs3)CCOC(C(C)C)C2)cc1 (stereo unspecified)	10	3	6	14	2	/	/
Cc1cccc(NS(=O)(=O)c2cc3c4c(c2)CCN4C(=O)CC3)c1C	-5	45*	4	11	0	7	-1%
Cc1cc(C)c(NS(=O)(=O)c2ccc(-c3cnc(C4CC4)o3)cc2)c(C)c1	0	-2	8	-10	1	/	/
